# Assay results from the supplement of paper PMC6555819.
# Test system: PXR:RXRa (NR concentration 270 nM, RXRa partner concentration 90 nM)
# Test: PBM binding z-score (relative to random genomic background probes); higher = stronger binding; sequences stand for … in GC…GCGATTGACAGCGTAGAATGAAGG
# Summary of the method: (§1)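 Random background probes are the reference for binding z-scores. These scores derive from regression-normalized fluorescence on custom Agilent 4×180K protein-binding microarrays incubated 1 h with ligand-free nuclear receptor dimers. Binding was detected with antibodies against each partner (one per run).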
row,Sequence,PBM binding z-score
1,CAAGCTAGGTCAAGAGGTCAAAGTCCGCTTCCCG,6.25
2,TTACCAAGGTGAAAGGTCGTTGAGGCACGCCTTG,3.98
3,CCTGCTAGGTCTATGGTCAGCTAAAGCAGCTCGC,-0.569
4,AGTCATAGTTCACTAGGTAACGTAAGATTCAGCT,1.17
5,ACTAGTTGGTAAGCTGAGGTCACACACAATTCGG,4.72
6,GCTGCTAGGTCAGGTTGGTCGGCTAACGGGTACG,-0.127
7,CCTACTGGGCCAAGGTCTTTGATCAGTCAAAGCA,-0.407
8,ATATGAAGGTTATCGGGTCATTCAGTTTGCGCAT,3.93
9,GCTGCTAGGTCAGGTTGGTCTGCTAACGGGTACG,0.505
10,CTCGAAAGGTCGGTTGAGGTGAGTAAACGGATAA,3
11,CGTCGGAGGACAGAAGGTCAGAGCTGTCCGCTTT,1.48
12,AGTCAAAGTTCACGAGGTAACGTAAGATTCAGCT,5.13
13,ATATGTAGCTTAAGGGTCATTCAGGTTGGTTCGC,4.83
14,CCGACTGGGCCATTCAGAGGTCATTGATCATATG,4.88
15,ATCTCTAGGTAAAGTTCAGCGAAAGATCGATAGA,2.29
16,CGTCCAAGGTCAGCAGGTCACTGAAAGCGACGTG,4.71
17,TAGCCTAGGTCAGATCGGGGCAGTATACGCTATA,1.89
18,CGTCCAAGGTCAACAGGTCAGTGAAAGCGACGTG,4.98
19,CGTCAAAGTTCAACTAAGTTAACGTAAAGCACGC,6.14
20,TCTAGGAGGACACGAAGGTCAGAGCTTTCCAGAG,1.72

row,Sequence,PBM binding z-score
1,AGTCAAAGTTCACGACGAGGTAACGTAAAGCACG,5.24
2,CAAACTAGGTCACGAAAGGTCAACGTCGAATGAC,7.35
3,AGTCAAATTTCACTAGGTAACGTAAGATTCAGCT,0.334
4,CGAACTAGGTCAGAACAGGACAGTTAAGGATGAT,1.15
5,GATACAGAGTCAGCTAGAGGCCAGAGTATGGAAA,-0.537
6,CCCCGGAGGACAGAAGGTCAGAGCTGTCCGCTTT,1.25
7,AGTCCAAGTTCACTAGGTAACGTAAGATTCAGCT,2.45
8,CGTCAAAGCTCAACTAAGGTAACGTAAAGCACGC,-0.124
9,TTACGAAGGTGAAAGGTCGTTGATGCACGCCTTG,3.77
10,CATACAGGGTCCGCTAGGCCAGAGTAGGGACGGC,-0.819
11,CCTACTGGGCCATTCAGAGGTCATTGATCATATG,4.8
12,ATCGAATGGTCGAAGGTGAGTATACCCACCCGAA,-0.0379
13,TAGCCTAGGACATGCGGGCCAGTATAGTGTCGGC,-0.867
14,GCTGCTAGGTCAGGATGGTCAGCTAACGGGTACG,0.108
15,CCTCGGAGGACAGAAGGTCAGATCTGTCCGCTTT,1.65
16,ATCTCTAGGTAAAGTTCATTGAAAGATCGATAGA,4.46
17,CAGCCTAGGTGAGGGCCAGTATAGGAGGAACGTT,-0.652
18,GCTGCTAGGTCAGGTTGGTCAACTAACGGGTACG,0.217
19,CGTCGGAGGACAACAGGAGGTCAGAGCTGCCAGA,2.5

# Test system: PXR homodimer (NR concentration 270 nM)
# Test: as above
# Summary of the method: as §1
row,Sequence,PBM binding z-score
1,CAAGCTAGGTCAAGAGGTCAAAGTCCGCTTCCCG,3.16
2,TTACCAAGGTGAAAGGTCGTTGAGGCACGCCTTG,0.614
3,CCTGCTAGGTCTATGGTCAGCTAAAGCAGCTCGC,-0.846
4,AGTCATAGTTCACTAGGTAACGTAAGATTCAGCT,0.241
5,ACTAGTTGGTAAGCTGAGGTCACACACAATTCGG,1.85
6,GCTGCTAGGTCAGGTTGGTCGGCTAACGGGTACG,-0.593
7,CCTACTGGGCCAAGGTCTTTGATCAGTCAAAGCA,-0.601
8,ATATGAAGGTTATCGGGTCATTCAGTTTGCGCAT,8.15
9,GCTGCTAGGTCAGGTTGGTCTGCTAACGGGTACG,-0.437
10,CTCGAAAGGTCGGTTGAGGTGAGTAAACGGATAA,0.167
11,CGTCGGAGGACAGAAGGTCAGAGCTGTCCGCTTT,-0.228
12,AGTCAAAGTTCACGAGGTAACGTAAGATTCAGCT,2.45
13,ATATGTAGCTTAAGGGTCATTCAGGTTGGTTCGC,1.67
14,CCGACTGGGCCATTCAGAGGTCATTGATCATATG,2.75
15,ATCTCTAGGTAAAGTTCAGCGAAAGATCGATAGA,1.48
16,CGTCCAAGGTCAGCAGGTCACTGAAAGCGACGTG,0.781
17,TAGCCTAGGTCAGATCGGGGCAGTATACGCTATA,-0.84
18,CGTCCAAGGTCAACAGGTCAGTGAAAGCGACGTG,1.28
19,CGTCAAAGTTCAACTAAGTTAACGTAAAGCACGC,5.97
20,TCTAGGAGGACACGAAGGTCAGAGCTTTCCAGAG,0.568

row,Sequence,PBM binding z-score
1,AGTCAAAGTTCACGACGAGGTAACGTAAAGCACG,2.18
2,CAAACTAGGTCACGAAAGGTCAACGTCGAATGAC,2.65
3,AGTCAAATTTCACTAGGTAACGTAAGATTCAGCT,-0.0218
4,CGAACTAGGTCAGAACAGGACAGTTAAGGATGAT,0.458
5,GATACAGAGTCAGCTAGAGGCCAGAGTATGGAAA,-0.489
6,CCCCGGAGGACAGAAGGTCAGAGCTGTCCGCTTT,-0.156
7,AGTCCAAGTTCACTAGGTAACGTAAGATTCAGCT,2.13
8,CGTCAAAGCTCAACTAAGGTAACGTAAAGCACGC,-0.0533
9,TTACGAAGGTGAAAGGTCGTTGATGCACGCCTTG,0.289
10,CATACAGGGTCCGCTAGGCCAGAGTAGGGACGGC,-0.353
11,CCTACTGGGCCATTCAGAGGTCATTGATCATATG,2.3
12,ATCGAATGGTCGAAGGTGAGTATACCCACCCGAA,-0.408
13,TAGCCTAGGACATGCGGGCCAGTATAGTGTCGGC,-0.905
14,GCTGCTAGGTCAGGATGGTCAGCTAACGGGTACG,-0.722
15,CCTCGGAGGACAGAAGGTCAGATCTGTCCGCTTT,-0.42
16,ATCTCTAGGTAAAGTTCATTGAAAGATCGATAGA,5.32
17,CAGCCTAGGTGAGGGCCAGTATAGGAGGAACGTT,-0.633
18,GCTGCTAGGTCAGGTTGGTCAACTAACGGGTACG,-0.382
19,CGTCGGAGGACAACAGGAGGTCAGAGCTGCCAGA,0.93
